In all, about 320,000 compounds went through this assay and about 2,100 (0.66%) were called active. Roughly 53% stayed inconclusive and do not appear here. Calls come from the whole dose curve; as a rule, active = well fitted inhibition curve with a large enough effect in the signal ratio, with a control signal flat (not every such curve was filed as active); inconclusive = small, poorly fitted or top-dose-only effect, or effect the other way, or a change in a side signal; inactive = flat fitted curve, though single readings scatter; the % refers to the signal ratio. This excerpt belongs to a sample that is enriched for actives.
Potency is the fitted concentration of half-maximal effect.

This experiment in a line: qHTS Assay for Lipid Storage Modulators in Drosophila S3 Cells.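 For cell number change: cells counted by Cell Tracker Red CMTPX staining in the red channel.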 For lipid storage change, negative = inhibition: % is set by controls: 0 for no effect and ±100 for the full control effect. Particulars: BODIPY lipid droplet fluorescence, 18-24 h, cells fed with added oleic acid; cell number change: measured here: cell count max response; series mostly up to 46.1 µM; lipid storage change, negative = inhibition: at the top concentration. The essentials:
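Drosophila S3 cells loaded with oleic acid (400 uM, as added) and compounds at several concentrations; lipid droplets imaged by 488-nm laser-scanning cytometry, 500–530 nm intensity and object ratio to cell channel. Percent activity normalized to 20 uM Triacsin C.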
Background: qHTS replaces the single test concentration by a dilution series.
Regarding `O=C(Nc1cccc(-n2cnnn2)c1)c1ccco1`, the “lipid storage change, negative = inhibition” value is 9.61% (inactive) and the cell number change is -16.6%. On to `O=C(Cn1cccc1C(=O)c1ccccc1)NCCc1ccccc1`, for which the compound was called inactive.

In the case of `COc1ccc(/C=C2\Cc3ccccc3C2=O)cc1OC`, the “lipid storage change, negative = inhibition” value was 0.0747% (inactive) and the cell number change turned out to be -17.4%. Taken in the same sequence, the figures for `CC1(C(=O)NC2CCCCCCC2)CCC(=O)N1Cc1ccco1` (centres undefined) were -0.266% (inactive) and 2.23%. Turning to `CC(C)OCCCNC(=O)C(NC(=O)c1ccc(Cl)cc1)C(C)C` (centres undefined), the “lipid storage change, negative = inhibition” value is -2.96% (inactive) and the cell number change was 4.94%. `COc1cc([N+](=O)[O-])ccc1N1C(=O)C2C3C=CC(C4CC34)C2C1=O` (centres undefined): the compound was classed as inactive and the cell number change turned out to be -23.6%.

With `CCOc1ccc(S(=O)(=O)N2CCC(C(=O)NCc3ccncc3)CC2)cc1Cl`, the “lipid storage change, negative = inhibition” value was 29.2% (inactive) and the cell number change was -18.4%. Turning to `CCOC(=O)Cn1c(=N)n(CCOc2ccc(Br)cc2)c2ccccc21`, the “lipid storage change, negative = inhibition” value was -6.39% (inactive) and the cell number change was -7.97%. As for `Cc1cc(=O)n2[nH]nnc2n1`, the “lipid storage change, negative = inhibition” value was -9.73% (inactive) and the cell number change was -0.264%. As to `COc1ccc(CC(=O)NCC2COc3ccccc3O2)cc1` (centres undefined), the “lipid storage change, negative = inhibition” value was -7.76% (inactive) and the cell number change was found to be 0.718%.

Consider `CN1CCN(C(=O)c2cc(Cl)ccc2NC(=O)c2ccc(Cl)cc2Cl)CC1`, for which the “lipid storage change, negative = inhibition” value was -0.54% (inactive). In the case of `CCc1cccc2cc3c(N)c(C(=O)Nc4ccc(S(=O)(=O)N5CCCC5)cc4)sc3nc12`, the Potency was 5.8 µM (active) and the cell number change is 0.905%. With `Cc1cc(F)c(F)c(C(=O)N2C(C)CCCC2C)c1Cl` (centres undefined), the “lipid storage change, negative = inhibition” value was -11.4% (inactive) and the cell number change was found to be 0.056%.

In the case of `COc1ccc(CCNC(=O)c2cc3c(=O)n4ccccc4nc3n(CCCN3CCOCC3)c2=N)cc1OC`, the compound was classed as inactive and the cell number change was 3.54%. Turning to `COC(=O)c1ccc(NC(=S)NCc2ccco2)cc1`, the cell number change was -29.4% and the lipid storage change, negative = inhibition was -4.68% [at 9.22 µM] (inactive). Take `CCN(CC(=O)Nc1ccc(OC)cc1)C(=O)CCS(=O)(=O)c1ccc(C)cc1`: the “lipid storage change, negative = inhibition” value was -1.53% (inactive) and the cell number change amounted to 4.09%. Consider `CCOC(=O)CSc1ncnc2c1cnn2-c1ccc(Cl)cc1`, for which the Potency was 0.184 µM (active) and the cell number change is 4.64%.

For the compound `CCOC(=O)C1=C(CBr)NC(=O)NC1C` (centres undefined), the “lipid storage change, negative = inhibition” value is -10.4% (inactive) and the cell number change was -12.6%. As to `O=C(CN1CCN(S(=O)(=O)c2ccccc2)CC1)Nc1ccnn1C1CCCC1`, the “lipid storage change, negative = inhibition” value was -14.9% (inactive) and the cell number change turned out to be -2.45%. As to `Cn1cccc1C(=O)NC(=O)COC(=O)CC12CC3CC(CC(Br)(C3)C1)C2`, the Potency was 7.31 µM (active) and the cell number change was 2.25%. As to `CCc1c(C)sc(NC(=O)C2CC2)c1C(=O)OC(C)C`, the Potency is 1.3 µM (active) and the cell number change was -47.8%. On to `CC(C)c1cccc(C2=CC(=O)C[C@H](c3ccc(F)cc3)C2)c1`, for which the “lipid storage change, negative = inhibition” value was 9.98% (inactive) and the cell number change was -1.84%.

Take `O=C(CN1CCN(c2ccccc2O)CC1)Nc1cc(S(=O)(=O)N2CCCC2)ccc1Cl`: the Potency was 0.259 µM (active) and the cell number change is -12.2%.

As to `CCO[C@H]1OC(C(=O)N2CCCCCCC2)=C[C@@H](c2ccccc2)[C@@H]1CCCO`, the “lipid storage change, negative = inhibition” value was -17.1% (inactive) and the cell number change was found to be -2.78%. Turning to `Nc1ncc2c(n1)CCN(c1ccc([N+](=O)[O-])cc1)C2`, the Potency was 23.1 µM (active) and the cell number change is -20.7%.

`COc1cc(/C=C2\SC(N3CCc4ccccc4C3)=NC2=O)cc(OC)c1OC`: the call was inactive and the cell number change worked out at 4.12%. Take `CCCCn1c(N)c(N(CCOC)C(=O)C2CCN(S(=O)(=O)c3ccc(C)cc3C)CC2)c(=O)[nH]c1=O`: the lipid storage change, negative = inhibition was 17.2% [at 0.0737 µM] (inactive). For the compound `CC(C)(O)CC[C@@H](O)[C@](C)(O)[C@H]1CC[C@@]2(O)C3=CC(=O)[C@@H]4C[C@@H](O)[C@@H](O)C[C@]4(C)C3CC[C@]12C` (some centres undefined), the “lipid storage change, negative = inhibition” value was -9.22% (inactive) and the cell number change is -13.6%.

As for `Clc1nnc(N2CCCCC2)c2ccccc12`, the “lipid storage change, negative = inhibition” value was -14% (inactive). For `O=C(Nc1cccc([N+](=O)[O-])c1)C(=O)N1CCCCC1`, the “lipid storage change, negative = inhibition” value is 14.2% (inactive) and the cell number change was -20.3%. Turning to `CN(C)S(=O)(=O)c1cc(NC(=O)COC(=O)CCc2ccccc2)ccc1Cl`, the compound was classed as inactive and the cell number change turned out to be 11.3%. For `CCOC(=O)C1=C(CS(=O)(=O)c2ccccc2)NC(=O)NC1c1cccc(OC)c1` (centres undefined), the result was inactive and the cell number change came out at 15.2%. Turning to `CCc1ccc2oc(-c3ccc(NC(C)=O)cc3)nc2c1`, the Potency is 11.6 µM (active).

Turning to `COc1ccccc1-n1c(SCC(=O)Nc2nnc(C)s2)nc2c(c1=O)SCC2`, the “lipid storage change, negative = inhibition” value was 0.949% (inactive) and the cell number change came to 4.2%.

Regarding `CSc1cc(C)n(-c2ccccc2C)c(=S)c1C(C)=O`, the Potency is 29.1 µM (active) and the cell number change is 16.2%. Take `COc1cc2c(cc1OC)C(c1ccc3c(c1)OCO3)C1=C(CC(C)(C)CC1=O)N2` (centres undefined): the “lipid storage change, negative = inhibition” value was -20.1% (inactive) and the cell number change was -17.2%. For `O=C(CCCn1c(SCc2cccc(F)c2)nc2ccccc2c1=O)NCC1CCCO1` (centres undefined), the “lipid storage change, negative = inhibition” value is -7.37% (inactive) and the cell number change was -0.301%. With `Cc1cccc(C)c1OCC(O)CNC(C)(C)C` (centres undefined), the “lipid storage change, negative = inhibition” value was -0.106% (inactive) and the cell number change was found to be 8.88%. In the case of `CCOC(=O)c1cc(C(=O)NN)c(=O)[nH]c1C`, the “lipid storage change, negative = inhibition” value is -8.78% (inactive) and the cell number change was determined as -9.94%. For the compound `CN1C(=O)/C(=C/c2cccc(Cl)c2)Sc2ccc(C(=O)N3CCCC3)cc21`, the “lipid storage change, negative = inhibition” value is -2.44% (inactive). `CCNS(=O)(=O)c1ccc(Br)c(OC)c1`: the Potency is 25.9 µM (active) and the cell number change was -59.3%.

In the case of `O=C(CSc1nnc(-c2ccc(F)cc2)o1)NC1CCCCC1`, the “lipid storage change, negative = inhibition” value is 15.9% (inactive) and the cell number change is 12%. Taken in the same sequence, the figures for `CCN(CC)C1CCN(Cc2cn[nH]c2-c2ccc(OC)c(F)c2)C1` (centres undefined) were 5.24% (inactive) and 7.18%. Taken in the same sequence, the figures for `COc1cccc(/C=C2\SC(=S)N(CCCC(=O)N3CCCC3)C2=O)c1` were -27.9% (inactive) and 19.2%. With `CCS(=O)(=O)Nc1ccc(C2=NN(S(=O)(=O)c3ccc(F)cc3)C(c3ccco3)C2)cc1` (centres undefined), the “lipid storage change, negative = inhibition” value is -3.66% (inactive) and the cell number change came to 4.44%.

These data come from PubChem BioAssay AID2685 (National Center for Advancing Translational Sciences (NCATS), 2010).
